In PubChem BioAssay (NCI):
Compounds without any hit were thinned out: in the full panel of roughly 79,000, 15% have a hit. No stated cut-off is given here; in the data, active means growth inhibition above about 70%; inactive means the rest.

Columns and labels:
[1] = NCI Yeast Anticancer Drug Screen. Data for the rad50 strain (AID 155);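 further: 0% = growth of vehicle-only cultures of the same strain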; settings: S. cerevisiae rad50 strain growth inhibition; at 50.0 µM; hits give high values
How it was run: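 Inhibition values express reduced yeast growth in compound-treated cultures relative to vehicle-treated controls.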

[2] = NCI Yeast Anticancer Drug Screen. Data for the mec2-1 strain (AID 157); settings: S. cerevisiae mec2-1 strain, at 50.0 µM, hits give high values
How it was run: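 Readout is yeast growth inhibition, normalised to vehicle-treated controls, in the mec2-1 strain exposed to compound.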

[3] = NCI Yeast Anticancer Drug Screen. Data for the sgs1 mgt1 strain (AID 161);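 further: 0% = growth of cultures given vehicle only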; settings: S. cerevisiae sgs1 mgt1 strain, at 50.0 µM, hits give high values
How it was run: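 Compounds are added to genetically altered yeast, and growth is compared with cultures given vehicle alone to give percent inhibition.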

[4] = NCI Yeast Anticancer Drug Screen. Data for the cln2 rad14 strain (AID 165);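 further: 0% = growth equal to vehicle treated cultures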; settings: S. cerevisiae cln2 rad14 strain, at 50.0 µM, hits give high values
How it was run: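 Relative to vehicle controls, growth inhibition of compound-treated cln2 rad14 yeast was recorded.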

[5] = NCI Yeast Anticancer Drug Screen. Data for the bub3 strain (AID 167); settings: S. cerevisiae bub3 mutant strain, at 50.0 µM, hits give high values
How it was run: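 Steps: expose the mutant yeast strain to compound; grow alongside vehicle-treated cultures; measure growth; express inhibition against the vehicle cultures.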

[6] = NCI Yeast Anticancer Drug Screen. Data for the mlh1 rad18 strain (AID 175); settings: S. cerevisiae mlh1 rad18 strain growth inhibition; at 50.0 µM; hits give high values
How it was run: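 Test agents were incubated with a yeast strain of defined genotype (DNA damage repair defect). Inhibition of growth was derived by comparison with vehicle-exposed cultures.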

Measured: growth inhibition

CN(C)CCCCl
inactive: [1] -16.1% | [2] -3.05% | [3] 8.75% | [4] -26.8% | [5] -15.5% | [6] -17.3%

CCOC(=O)c1c(C)c2c(n1C)CC/C(=C\N1CCN(c3ccccc3)CC1)C2=O
inactive: [1] 0.6% | [2] -1.55% | [3] -19.5% | [4] -14.8% | [5] 2.25% | [6] 18.3%

CC(C)(C)n1c(=O)n(C(=O)C(Cl)(Cl)Cl)n(C(=O)C(Cl)(Cl)Cl)c1=O
inactive: [1] -13.8% | [2] -16.6% | [3] -14.6% | [4] 19.1% | [5] -10.3% | [6] -4.45%

O=C(O)/C=C\c1cc2c(cc1[N+](=O)[O-])OCO2
inactive: [1] 0.4% | [2] -5.3% | [3] -4.2% | [4] -12.2% | [5] 14.6% | [6] -2.5%

CC(=O)OCC1OC2OC(C)(C)OC2C2OC(C)(C)OC12 (stereo not given)
inactive: [1] -13.5% | [2] 5.35% | [3] 19.2% | [4] -4.65% | [5] -7.65% | [6] -12.8%

COc1cccc(OC(=O)Nc2ccccc2)c1
inactive: [1] 2.6% | [2] -10.6% | [3] -9.85% | [4] -41.3% | [5] -20.6% | [6] 3.25%

Cc1nc(Cc2n[nH]c(C)n2)n[nH]1
inactive: [1] 14.4% | [2] -6.65% | [3] 11.9% | [4] 15.2% | [5] 3.4% | [6] 14.3%

COC(=O)NC1(NC(=O)OC)NC(=O)c2cc(OC)c(OC)c(OC)c2N1
inactive: [1] 17.1% | [2] 8.45% | [3] 10.8% | [4] -10.8% | [5] -12.3% | [6] 3.85%

CCCCCCCCCCCCCCCCS(=O)(=O)N/N=C(/c1ccc(Cl)cc1)N1CCCCC1
inactive: [1] -18.2% | [2] -32.1% | [3] 3.25% | [4] 21.2% | [5] -10.2% | [6] -4.85%

N#CC(C(=N/O)/C(=N\O)C(C#N)c1ccccc1)c1ccccc1 (stereo not given)
inactive: [1] -3.35% | [2] -11.1% | [3] 2.55% | [4] -4% | [5] -5.75% | [6] 25.1%

Cc1cc(Br)c(NC(=O)c2csnn2)c(Br)c1
inactive: [1] -31% | [2] -13.6% | [3] -13.6% | [4] -26.8% | [5] 2.65% | [6] -11.4%

O=C(CN1CCCc2ccccc21)c1ccc(Cl)cc1
inactive: [1] -13.2% | [2] -2.05% | [3] 2.55% | [4] 9.2% | [5] 14.1% | [6] 4.35%

COC(=O)C(Cc1c[nH]c2ccccc12)NC(=O)c1ccccc1NC(=O)OCc1ccccc1 (stereo not given)
inactive: [1] 5.85% | [2] -13.1% | [3] 9.15% | [4] -14.1% | [5] 15.1% | [6] 7.65%

CCN(Cc1ccccc1)c1ccccc1C
inactive: [1] 12% | [2] -6.85% | [3] 10.8% | [4] 0% | [5] 7.65% | [6] 1.45%

COC(=O)c1sc(C(=O)OC)c2c1CS(=O)C2
inactive: [1] -10.3% | [2] 2.1% | [3] 10.1% | [4] 30% | [5] 5.45% | [6] 42.2%

NC(=O)c1cccc[n+]1[O-]
inactive: [1] -6.25% | [2] 7.25% | [3] -12.6% | [4] 6.05% | [5] 19.6% | [6] 1.3%

COc1ccc2c(c1)OC(OC)(c1ccc(OC)c(OC)c1)C(O)(OC)C2=O (stereo not given)
inactive: [1] 39.4% | [2] 14.8% | [3] 27.6% | [4] 19.6% | [5] 11.8% | [6] 29%

N#C/C(=C\NC(N)=S)C(=O)c1ccc2ccccc2c1
inactive: [1] -14.3% | [2] -20.9% | [3] -25.9% | [4] 27.5% | [5] 0.8% | [6] -11.1%

O=[N+]([O-])c1cccc(C2=NON(c3ncccn3)C3N=CC=CN23)c1 (stereo not given)
inactive: [1] 11.9% | [2] -17.7% | [3] 14.3% | [4] -4.9% | [5] -9.65% | [6] 26.1%

O=C(O)c1cc2c(c(C(=O)O)c1O)CCCC2
inactive: [1] 11.3% | [2] -19.6% | [3] 9.95% | [4] -23.2% | [5] -6.35% | [6] -4.85%

COc1cc2c(cc1O)C1Cc3cc(O)c(OC)cc3C(C2)N1C (stereo not given)
inactive: [1] -29.8% | [2] -12.7% | [3] -30.2% | [4] 3.1% | [5] -25.6% | [6] -22.1%

COC(=S)SSC(=S)NCCN(CCNC(=S)SSC(=S)OC)C(=S)SSC(=S)OC
inactive: [1] 2.05% | [2] 6.2% | [3] -2.65% | [4] -2.7% | [5] 7.8% | [6] 26.6%

CC(=O)c1cccc(NC(=O)Oc2ccc(F)cc2Cl)c1
inactive: [1] -2.3% | [2] 29.1% | [3] 18.8% | [4] -13.6% | [5] 12.9% | [6] -1.8%

O=C(Nc1c(Cl)cccc1Cl)Oc1cccnc1
inactive: [1] 0% | [2] -19.8% | [3] -9.1% | [4] 2.55% | [5] -23.1% | [6] -1.05%

Cc1ccc(N=Nc2ccc(C)cc2NC(=O)c2ccc(Cl)cc2)cc1
inactive: [1] -3.15% | [2] 10.2% | [3] 17.1% | [4] -7.8% | [5] 32.3% | [6] 8.85%

Cc1nc(N)c(N2CCN(S(=O)(=O)N(Cc3ccccc3)Cc3ccccc3)CC2)c(=O)[nH]1
inactive: [1] -10.9% | [2] 2.3% | [3] 2.95% | [4] -11.9% | [5] 14.9% | [6] 3.95%

CCOC(=O)C(C)(C)c1cn(C)c2ccccc12
inactive: [1] -7.05% | [2] -9.9% | [3] -2.7% | [4] -4.8% | [5] -6.55% | [6] 7.4%

CCCCCCCCCCCCc1c2ccccc2cc2ccccc12
inactive: [1] 3.55% | [2] -3.8% | [3] -4.7% | [4] -11.4% | [5] 25.1% | [6] 9.5%

O=C(O)CCSSCCC(=O)O
inactive: [1] 7.25% | [2] 6.5% | [3] 10.8% | [4] -1.65% | [5] -4.1% | [6] 10.8%

O=C(Cn1c2c(c3ccccc31)CCCC2)NC1CCCCC1
inactive: [1] 2.6% | [2] -28.4% | [3] 21.9% | [4] 30.3% | [5] 1.25% | [6] 9.7%

CCC(C)CCC(=O)C(C)C=O (stereo not given)
inactive: [1] -0.8% | [2] -7.3% | [3] 3% | [4] -5.9% | [5] -6.2% | [6] -3.85%

O=c1[nH]nc(Cc2ccc(Cl)cc2)n1CCO
inactive: [1] 8.2% | [2] 5.95% | [3] 19.6% | [4] 3.75% | [5] 5.85% | [6] -21.1%

COc1ccccc1NC(=O)C1=C(C)NC(C)=C(C(=O)Nc2ccccc2OC)C1C1=CC=COC1
inactive: [1] -30.4% | [2] -12.8% | [3] -25.9% | [4] -1.1% | [5] 13.1% | [6] -15.5%

COc1ccc(OC)c(C2=CCCCCC2)c1
inactive: [1] 7.6% | [2] -6.15% | [3] 3.1% | [4] -22.1% | [5] -7.85% | [6] 13.5%

Cc1ccncc1.[O]=[Ge].[O]=[Ge].[O]=[Ge].[O]=[Ge].[O]=[Ge].[O]=[Ge][OH].[O]=[Ge][OH]
inactive: [1] -27.3% | [2] -35.4% | [3] -42.5% | [4] -23.1% | [5] -24.8% | [6] -30.1%

CCN1CCCC(N)C1 (stereo not given)
inactive: [1] -26.1% | [2] -23.2% | [3] -34.9% | [4] 11.8% | [5] -41.8% | [6] -27.9%

COC(=O)C1=CC2C(C1)C1CC2C(OC(C)=O)C1N(C)C (stereo not given)
inactive: [1] 15.8% | [2] 6% | [3] -0.55% | [4] -31.8% | [5] 6.35% | [6] 17.4%

Nc1ccc2cccc(O)c2c1
inactive: [1] 44.1% | [2] 24.2% | [3] 12.9% | [4] -9.4% | [5] 34.2% | [6] 32.4%

CSC1C(=O)Nc2ccc([N+](=O)[O-])cc21 (stereo not given)
inactive: [1] -11.6% | [2] -12.7% | [3] 0.45% | [4] -19.3% | [5] -39.7% | [6] -0.8%

OCc1ccc(F)cc1CO
inactive: [1] -12.4% | [2] -2.35% | [3] -2.85% | [4] -17.1% | [5] -11.2% | [6] 11.9%
